According to PubChem BioAssay (EPA / NIEHS):
“And” between values parts separate entries of the source, which are not always exact repeats. Identical values can stand only once. A structure can be active in one record and inactive in another. The source made the active and inactive calls. The calls were made as follows: active = hit-call score of the fitted dose curve at least 0.9, where 1 is the maximum; inactive = score below 0.9.

Test: ATG_TGFb_CIS: Attagene CIS-FACTORIAL HepG2 Assay for human Transforming Growth Factor (TGF) (AID 2282967)
Conditions: HepG2 Attagene CIS TGFb reporter, mRNA transcription; actives raise or lower the signal
Method: ATG_CIS is a cell-based, multiplexed-readout assay that uses HepG2, a human liver cell line, with measurements taken at 24 hours after chemical dosing in a 24-well plate.ATG_TGFb_CIS is one of 52 assay component(s) measured or calculated from the ATG_CIS assay. It is designed to make measurements of mRNA induction, a form of inducible reporter, as detected with fluorescence intensity signals by Reverse transcription polymerase chain reaction (RT-PCR) and Capillary electrophoresis technology.Data from the assay component ATG_TGFb_CIS was analyzed into 1 assay endpoint. This assay endpoint, ATG_TGFb_CIS, was analyzed with bidirectional fitting relative to DMSO as the negative control and baseline of activity. Using a type of inducible reporter, measures of mRNA for gain or loss-of-signal activity can be used to understand the reporter gene at the transcription factor-level as they relate to the gene TGFB1. Furthermore, this assay endpoint can be referred to as a primary readout, because this assay has produced multiple assay endpoints where this one serves a reporter gene function. To generalize the intended target to other relatable targets, this assay endpoint is annotated to the growth factor intended target family, where the subfamily is transforming growth factor beta.
Human liver HepG2 cells are transiently transfected with multiple reporter transcription units (MRTUs) in 6-well plates using FuGene 6 reagent (Roche; 3 ml FuGene/1 mg DNA). The MRTU constructs are regulated by a cis-regulating element (promoter). […] A major difference between the CIS and TRANS system is that in CIS activities of endogenous TFs are measured, whereas the TRANS assay evaluates changes in activities of exogenous, chimeric NR-Gal4 proteins. […] At the end of 24 hour incubation, total RNA was isolated using TriZol reagent (Invitrogen). The isolated RNA is then reverse-transcribed using oligo(dT) primer and Mo-MLV reverse transcriptase (Invitrogen) with DNAse I (Ambion) treatment for 30 min. The one-tenth of the produced cDNA was amplified by PCR using Taq DNA polymerase (Invitrogen) and two reporter sequence-specific primers. The PCR products were fluorescently labeled by primer extension with 6-arboxyfluorescein (6-FAM) 5'-labeled reporter sequence-specific primer (2 min at 95 C, 20 s at 68 C and 10 min at 72 C) and these products were digested with 5U of HpaI (New England Biolabs) for 2h at 37 C. The fragments were purified using Qiaquick PCR columns (Qiagen), analyzed on an ABI 3130xL genetic analyzer (Applied Biosystems) with peak positions identified by using a set of X-rhodamine (ROX)-labeled MapMarker1000 molecular weight standards (BioVentures). The raw capillary electrophoresis data was processed using Attagraph software (Attagene).

Compound | outcome | AC50
O=C(NC(=O)c1c(F)cccc1F)Nc1cc(Cl)c(OC(F)(F)C(F)F)c(Cl)c1 | inactive | 
Cc1ccccc1CO[C@@H]1C[C@@]2(C(C)C)CC[C@]1(C)O2 | inactive | 
C=CC(N)=O | inactive | 
NS(=O)(=O)C(F)(F)C(F)(F)C(F)(F)C(F)(F)C(F)(F)C(F)(F)C(F)(F)C(F)(F)F | inactive | 
N#Cc1ccc(N(CC(N)=O)CC(F)(F)F)cc1C(F)(F)F | inactive | 
Cc1cccc([N+](=O)[O-])c1 | inactive | 
Cc1cc(-c2ccc(N)c(C)c2)ccc1N | inactive | 
Sc1ccccc1 | inactive | 
CCNc1nc(NC(C)C)nc(SC)n1 | inactive | 
Cc1cc2c3c(c1)C(c1ccccc1)=N[C@@H](NC(=O)c1ccncc1)C(=O)N3CC2 | inactive | 
CCOC(=O)C(O)(c1ccc(Cl)cc1)c1ccc(Cl)cc1 | inactive | 
Oc1ccc(Cl)cc1Cl | inactive | 
Cc1cccc(C)c1N | inactive | 
Nn1cnnc1 | inactive | 
CC1=C2C[C@H]3[C@@H](CC=C4C[C@@H](O)CC[C@@]43C)[C@@H]2CC[C@]12O[C@@H]1C[C@H](C)CN[C@H]1[C@H]2C | inactive | 
COc1ccc(O)c(C(C)(C)C)c1 | inactive | 
CCOP(=S)(OCC)SCSC(C)(C)C | inactive | 
CCOCCOC(C)=O | inactive | 
O=C(O)C(F)(F)C(F)(F)C(F)(F)C(F)(F)C(F)(F)C(F)(F)C(F)(F)C(F)(F)C(F)(F)F | inactive | 48.9 µM (active) and 14.6 µM (active)

Compound | outcome | AC50
C[C@]12CCC(=O)C=C1CC[C@@H]1[C@@H]2CC[C@]2(C)C(=O)CC[C@@H]12 | inactive | 
Nc1ccc(-c2ccc(N)cc2)cc1 | inactive | 
ClC1=C(Cl)[C@]2(Cl)[C@@H]3[C@@H](Cl)[C@H]4O[C@H]4[C@@H]3C1(Cl)C2(Cl)Cl | inactive | 
O=NN(c1ccccc1)c1ccccc1 | inactive | 
Cc1ccccc1[N+](=O)[O-] | inactive | 
Oc1ccc(C(c2ccc(O)cc2)(C(F)(F)F)C(F)(F)F)cc1 | inactive | 
O=C(N[C@H]1CN2CCC1CC2)c1cc2ccoc2cn1 | inactive | 
CCC(=O)O[C@H]1CC[C@H]2[C@@H]3CCC4=CC(=O)CC[C@]4(C)[C@H]3CC[C@]12C | inactive | 
Cc1ccc(O)c(C)c1 | inactive | 
CO/C=C(/C(=O)OC)c1ccccc1COc1cccc(C(F)(F)F)n1 | inactive | 
C=CC(=O)NCNC(=O)C=C | inactive | 
c1ccc(-c2ccccc2)cc1 | inactive | 
CC(C)(c1ccccc1)c1ccc(O)cc1 | inactive | 
Oc1c(Cl)c(Cl)c(Cl)c(Cl)c1Cl | inactive | 13.2 µM (active)
COS(=O)(=O)OC | inactive | 
Clc1ccc(Cl)cc1 | inactive | 
CCC(C)c1cc([N+](=O)[O-])cc([N+](=O)[O-])c1O (stereo not given) | inactive | 
ClC1=C(Cl)[C@]2(Cl)[C@@H]3[C@@H]4C[C@@H]([C@H]5O[C@@H]45)[C@@H]3[C@@]1(Cl)C2(Cl)Cl | inactive | 
c1cc2ccc3cccc4ccc(c1)c2c34 | inactive | 
